{
  "source": "PubChem BioAssay AID623911",
  "about": "(Vanderbilt High Throughput Screening Facility, 2012)",
  "note": "The whole screen tested about 2,100 compounds, of which about 770 (37%) were called active.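 How the source made its calls: active means by-eye trace score of 1 for enhancers or -1 for inhibitors, so actives lie on both sides (some results past the limit were not filed as active); inactive means score 0, or 3 fluorescent, or 4 baseline rise.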 The list shows a part of the results.",
  "data": [
    {"molecular_target": "G protein-activated inward rectifier potassium channel 2 (Homo sapiens) + G protein-activated inward rectifier potassium channel 1 (Homo sapiens) (UniProt P48051+P48549)", "sequence (P48051 whole entry, looked up)": "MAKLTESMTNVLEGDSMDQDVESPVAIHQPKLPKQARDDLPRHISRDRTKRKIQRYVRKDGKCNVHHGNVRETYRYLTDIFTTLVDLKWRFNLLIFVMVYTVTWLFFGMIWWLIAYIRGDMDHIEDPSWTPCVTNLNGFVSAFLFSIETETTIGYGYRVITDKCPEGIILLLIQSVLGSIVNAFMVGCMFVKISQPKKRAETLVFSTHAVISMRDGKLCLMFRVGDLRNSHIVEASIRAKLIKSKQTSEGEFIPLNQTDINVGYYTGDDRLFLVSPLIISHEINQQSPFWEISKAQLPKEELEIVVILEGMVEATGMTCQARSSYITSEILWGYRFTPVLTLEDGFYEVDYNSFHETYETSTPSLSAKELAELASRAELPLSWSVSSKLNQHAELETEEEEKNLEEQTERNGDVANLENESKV", "sequence (P48549 whole entry, looked up)": "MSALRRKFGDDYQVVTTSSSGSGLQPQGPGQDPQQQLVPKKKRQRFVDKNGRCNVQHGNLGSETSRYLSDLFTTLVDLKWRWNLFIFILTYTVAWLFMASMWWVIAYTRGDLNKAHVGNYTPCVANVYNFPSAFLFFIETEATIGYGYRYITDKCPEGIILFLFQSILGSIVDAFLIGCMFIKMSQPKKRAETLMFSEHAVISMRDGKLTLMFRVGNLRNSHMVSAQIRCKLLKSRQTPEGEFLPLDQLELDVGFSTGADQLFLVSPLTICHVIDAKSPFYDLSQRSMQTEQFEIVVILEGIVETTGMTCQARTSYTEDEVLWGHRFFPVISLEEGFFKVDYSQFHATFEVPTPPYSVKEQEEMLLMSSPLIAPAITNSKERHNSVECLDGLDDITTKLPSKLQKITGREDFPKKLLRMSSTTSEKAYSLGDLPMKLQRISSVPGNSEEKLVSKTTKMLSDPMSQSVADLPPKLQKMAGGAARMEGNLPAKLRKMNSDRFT", "experiment": "GIRK1/2 thallium flux modulators, retest, confirmation, cell-based, HEK293 rmGlu8/hGIRK1/2, FluoZin-2 (AID 623911)", "details": "HEK293 rmGlu8/hGIRK1/2, thallium flux FluoZin-2; actives lie on both sides; glutamate co-added at its EC20 level", "values": [
      {"smiles": "O=c1c2ccccc2[nH]c(=S)n1CCN1CCN(Cc2ccccc2)CC1", "manual score": "0 (inactive)"},
      {"smiles": "O=C(NC(=S)NCC1COc2ccccc2O1)c1ccccc1", "note": "(stereo not given)", "manual score": "0 (inactive)"},
      {"smiles": "CCN(CC)c1ccc2cc(-c3nc4ccccc4[nH]3)c(=O)oc2c1", "manual score": "3 (inactive)"},
      {"smiles": "C/C(CC(C)(C)C1CCCCC1)=N\\NC(N)=S", "manual score": "0 (inactive)"},
      {"smiles": "CC(=O)Nc1ccc(S(=O)(=O)NC(C(=O)O)C2=CCC=CC2)cc1", "note": "(stereo not given)", "manual score": "0 (inactive)"},
      {"smiles": "N#Cc1ccsc1NC(=O)CN1CCN(c2ccc(O)cc2)CC1", "manual score": "0 (inactive)"},
      {"smiles": "Cc1ccc2nsnc2c1NC(=S)NC(=O)c1ccco1", "manual score": "1 (active)"},
      {"smiles": "Cc1ccc(/C=C/C(=O)c2ccccc(=O)c2O)cc1C", "manual score": "1 (active)"},
      {"smiles": "CSCSC1=C(C#N)C(c2ccccc2Cl)C(C(C)=O)=C(C)N1", "note": "(stereo not given)", "manual score": "-1 (active)"},
      {"smiles": "O=C1c2ccccc2C(=O)N1Nc1ccccc1", "manual score": "0 (inactive)"},
      {"smiles": "COCC(C)OC(=O)c1c(N)n(CC(C)C)c2nc3ccccc3nc12", "note": "(stereo not given)", "manual score": "0 (inactive)"},
      {"smiles": "COc1ccc(S(=O)(=O)N(CCc2ccccc2)CC(=O)O)cc1", "manual score": "0 (inactive)"},
      {"smiles": "CN(C)Cc1cc(C(C)(C)C)c(O)c(C(C)(C)C)c1", "manual score": "-1 (active)"},
      {"smiles": "CCCCn1c(=N)n(CC(O)COc2cccc(C)c2)c2ccccc21", "note": "(stereo not given)", "manual score": "-1 (active)"},
      {"smiles": "S=C(NN=C1CCCCCC1)Nc1ccc(Cl)cc1", "manual score": "0.5 (inactive)"},
      {"smiles": "Cc1cccc2c(=O)cc(C)n(CC(=O)N3CCCCC3)c12", "manual score": "0 (inactive)"},
      {"smiles": "O=[N+]([O-])c1ccc(/C=N/NC(=S)Nc2ccccc2F)o1", "manual score": "1 (active)"},
      {"smiles": "CCN(CC)CC(O)COc1ccccc1C(=O)CCc1ccccc1", "note": "(stereo not given)", "manual score": "-1 (active)"},
      {"smiles": "CCNC(=S)N/N=C1\\C(=O)c2cccc3cccc1c23", "manual score": "1 (active)"},
      {"smiles": "O=C1CC(c2ccncc2)c2cc3c(cc2N1)OCCO3", "note": "(stereo not given)", "manual score": "0 (inactive)"},
      {"smiles": "Cc1cc(NC(=O)COc2ccc(Cl)cc2Cl)n(-c2ccccc2)n1", "manual score": "1 (active)"},
      {"smiles": "CCn1c(N)c(C(=O)NCc2ccco2)sc1=S", "manual score": "0 (inactive)"},
      {"smiles": "Cc1cccc(OCC(O)CN2C(C)(C)CC(O)CC2(C)C)c1", "note": "(stereo not given)", "manual score": "0 (inactive)"},
      {"smiles": "Cc1ccccc1NC(=S)NC(=O)CCc1ccccc1", "manual score": "0 (inactive)"},
      {"smiles": "Cc1cc2[nH]c(=O)c3ccccc3n2n1", "manual score": "0 (inactive)"},
      {"smiles": "O=C(Nc1ccccc1)c1ccccc1NS(=O)(=O)c1ccc(Cl)s1", "manual score": "-1 (active)"},
      {"smiles": "CCOC(=O)C1=NN(C(=O)c2ccc(C)cc2)C(O)(c2ccc(Cl)cc2)C1", "note": "(stereo not given)", "manual score": "1 (active)"},
      {"smiles": "Cc1cccc(/C=C/C(=O)c2cc(Br)ccc(=O)c2O)c1", "manual score": "1 (active)"},
      {"smiles": "CN(C)CCCN1C(=O)c2oc3ccccc3c(=O)c2C1c1cccs1", "note": "(stereo not given)", "manual score": "0 (inactive)"},
      {"smiles": "O=C(Nc1ccccc1N1CCCCC1)c1ccccc1F", "manual score": "0 (inactive)"},
      {"smiles": "CCC1=NN(C(=O)c2cccc(Br)c2)C(O)(c2ccc(Br)cc2)C1", "note": "(stereo not given)", "manual score": "0 (inactive)"},
      {"smiles": "Brc1ccc(-c2nnc3c4ccccc4nc(N4CCOCC4)n23)cc1", "manual score": "0 (inactive)"},
      {"smiles": "CN(C1CCCCC1)S(=O)(=O)c1ccc(NC(=S)NC(=O)c2cccs2)cc1", "manual score": "0 (inactive)"},
      {"smiles": "CC(C)NC(=S)NC(=O)c1ccc(Cl)cc1Cl", "manual score": "1 (active)"},
      {"smiles": "CN(C)CCCNC(=O)c1ccc(-c2nc(-c3ccc(Cl)cc3)cs2)cc1", "manual score": "0 (inactive)"}
    ]}
  ]
}
